The whole screen tested about 4,800 compounds, of which about 420 (8.8%) showed an effect of 50% or more. The full list was thinned out, with strong results kept by preference.

The assay has as its system Plasmodium falciparum. In words: Confirmatory screen in NF54 nanoGlo assay, in single point, at 2uM, 72h. The following applies: timepoint 72 hour. It counts as functional, Erythrocyte.
With `O=C(COc1ccccc1)N1CC(n2cnnc2C2CC2)C1`, the % Inhibition (commonly the change of the read-out against control, counted positive when it falls) is listed as -11%.
The same measure for `O=C(Nc1c(S(=O)(=O)c2ccccc2)c2nc3ccccc3nc2n1CCc1ccccc1)c1ccc(Cl)cc1`: 102%.
The same measure for `CC(C)c1nc(CN(C)[C@@H](C)C(=O)Nc2nccs2)cs1`: 22%; for `CC(C)c1ccc(-c2nc(CN3CCCCC3)cc(CN3CCCCC3)c2O)cc1`: 96%.
The same measure for `COc1cccc(CNC(=O)CCC(=O)N(c2ccccc2)c2ccccc2)c1`: 7%.
Regarding `CN(C)CCN(C)c1ccc(Br)cc1NCc1cncn1C`, the “% Inhibition” value was 16%.
The same measure for `CC1(C)CC(=O)C2(Cc3ccccc3N3CCN(Cc4ccccc4)C[C@H]32)C(=O)C1`: 8%; for `Cc1cc(N)nc(Nc2ccc(Nc3ccccc3)cc2)n1`: 87%; for `Cc1cc(N)n(-c2nc(-c3ccccc3)cc(=O)[nH]2)n1`: 1%.
The same measure for `COc1cc(OC)nc(-n2nc(C)cc2C(=O)Nc2ccc(Cl)cc2)n1`: 10%; for `CC[C@H]1Cn2c(C(=O)NCc3ccc4c(c3)OCO4)cc3c(Cl)ccc(c32)O1`: -11%; for `Oc1cc(-c2ccc3ccccc3c2)[nH]n1`: -11%.
The result for `COCc1cc(C(=O)N[C@H](c2ccccc2)C2CCOCC2)no1` reads 0%; that for `Cc1cc(C(=O)N[C@@H](C)CO)c(C)n1-c1nccs1`, -19%; that for `O[C@@H](CNCc1ccsc1C(F)(F)F)c1cc(Cl)c2c(c1)OCCO2`, 32%.
As to `O=C(CCCc1ccccc1)Nc1cc(C2CC2)nn1-c1nc(-c2ccccc2)cc(=O)[nH]1`, the “% Inhibition” value is 48%.
The result for `CN(c1ncc(S(=O)(=O)c2ccccc2)c(N)n1)C1CCCCC1` reads -9%.
The same measure for `Cc1cc(C)cc(-c2cc3nc(C)cc(N4CCC(C(=O)NCc5cccc(F)c5)CC4)n3n2)c1`: 79%.
`O=C(NCC1CC1)c1cn[nH]c1-c1ccccc1`: the “% Inhibition” value is listed as -1%.
With `COC(=O)[C@]1(C)CN(C(=O)NCc2cc(C#N)ccc2F)C[C@H]1C`, the “% Inhibition” value was 7%.
The result for `CC(C)(C)OC(=O)N1CCCC(C(O)C(F)(F)F)C1` (stereo not given) reads 6%; that for `COCc1cc(=O)n(CC(=O)NCc2ccccc2Cl)c(N2CCCC2)n1`, -11%.
`O=C(Cn1ccnc1)N1CCCCCC1CC(O)c1ccccc1` (stereo not given): the “% Inhibition” value was 0%.
The same measure for `CC(c1ccccc1)N1C(=O)c2ccccc2C1c1c[nH]c2ccccc12` (stereo not given): 23%.
Consider `COc1cccc(-c2cc(C(=O)Nc3cc(Cl)ccc3C)c3c(C)nn(C)c3n2)c1`, for which the “% Inhibition” value is on record as -15%.
The same measure for `Cc1occc1C(=O)NC1(c2ccccc2)CCOCC1`: -5%; for `CC(C)(C)OC(=O)N1C2CCC1CC(CC(=O)NC1CCCC1)C2` (stereo not given): 8%.
The result for `CC(C)(C)c1ccc(NC(=O)c2ccnnc2)c(O)c1` reads -8%; that for `O=C(NC1CCOCC1)c1ccc(-c2ccc(F)c(F)c2F)cn1`, 6%.
The same measure for `O=C(Nc1ccc(N2CCn3c(nc4ccccc43)C2)cc1)c1ccc(F)cc1`: 9%; for `O=C(NCCN1CCCC1)c1ccc2c(c1)OCCO2`: -12%.
On to `COc1cc([C@@H]2C=C(c3ccc(Cl)cc3)Nc3ncnn32)ccc1OCc1ccc(Cl)cc1`, for which the “% Inhibition” value is reported as 3%.
On to `CN1c2cc(C(=O)N3CCc4ccccc4C3)ccc2C(=O)N2CCCC[C@H]21`, for which the “% Inhibition” value is reported as -6%.
As to `COc1cccc(Oc2nc(N3CCN(C)CC3)nc3c2CN(C(=O)Nc2ccccc2)CC3)c1`, the “% Inhibition” value is recorded as 5%.
The result for `CCOc1ccc2ccccc2c1C(=O)Nc1cc(C)nn1-c1nc2c(c(=O)[nH]1)CCC2` reads 94%; that for `CC(CNC(=O)NCC(O)C1CC1)c1ccc(F)c(F)c1` (stereo not given), 3%.
The result for `CCCN(CCC)C(=O)CCC(=O)N[C@]1(C(F)(F)F)CCc2ccccc21` reads 15%.
The result for `COc1ccc(-c2cc(C(=O)N[C@H]3CCN(c4ccc(=O)n(C)n4)C3)c(C)n2C)cc1` reads 62%; that for `Cc1ccc2c(c1)ncc1c(-c3ccccc3)nn(-c3ccc(F)cc3)c12`, -5%.
With `CC(C)Cn1ncnc1COC(=O)c1cccnc1`, the “% Inhibition” value is -1%.
In the case of `O=C(c1ccc2c(c1)OCCCO2)N1CCCCC1`, the “% Inhibition” value is reported as -3%.
For `C[C@H](C(=O)NCc1cc(F)cc(F)c1)C1CCOCC1`, the “% Inhibition” value came to -5%.
On to `COc1ncccc1CNC(=O)[C@@H]1CCN(c2cc(C)cc(C)c2)C1=O`, for which the “% Inhibition” value is 3%.
The result for `c1ccc(-c2noc(-c3ccc(NC4CCCCC4)nn3)n2)cc1` reads 55%; that for `Cc1cc(CN(C)Cc2nccn2C)ccc1N1CCCCC1`, -1%.
The result for `C#CCN(C(=O)c1cnn(CC(C)C)c1C(F)F)c1nccs1` reads -1%; that for `O=C(Cn1c(=O)n(-c2cc(F)cc(F)c2)c(=O)c2sccc21)NCc1ccc2c(c1)OCO2`, -9%.
The same measure for `CC(C)(C)OC(=O)NCC1CCCCC1C(F)(F)F` (stereo not given): 0%; for `Cc1cc(C(=O)NC(C2CC2)C2CC2)c(C)o1`: -2%.
With `Cn1nnnc1NC/C=C/c1ccccc1`, the “% Inhibition” value is -4%.
The result for `CN(Cc1cccnc1)c1ccc(S(=O)(=O)C(F)F)cc1` reads -5%.
The result for `C=CCOC(=S)NC(=O)Cc1ccccc1Cl` reads 7%.
The result for `O=C(NCC1CCCCC1O)c1cnn2ccncc12` (stereo not given) reads -12%; that for `Cc1ccc(CN(C)C2CCCCC2)o1`, -18%.
For the compound `COc1ccc(O)c([C@H]2Nc3ccccc3-n3c(-c4ccc(C)cc4)c4c(=O)n(C)c(=O)n(C)c4c32)c1`, the “% Inhibition” value is reported as 25%.
The result for `O=S(=O)(N[C@H](c1nccs1)C1CC1)c1c(F)cccc1Cl` reads 0%.
For `Cc1cc(C)n(C(=O)CNC(=O)c2ccccn2)n1`, the “% Inhibition” value is given as 2%.
The result for `CC[C@@]1(C)CCCN(C(=O)Cc2c(C)noc2Cl)C1` reads 84%.
As to `Fc1cccc(F)c1CNC[C@@H]1NCCc2ccccc21`, the “% Inhibition” value is -5%.
The result for `CCOc1cc2c(cc1OC)[C@@H](N)CC2=O` reads 1%; that for `CC(C)(C)c1ccnc(N[C@H]2CO[C@H]3[C@@H]2OC[C@@H]3NC(=O)NCc2ccccc2)n1`, 18%; that for `COc1ccc(CNCCC2C(C)CN(C)C(C)C2Cc2ccccc2)cc1` (stereo not given), 59%.
With `COc1c[nH]c(C(=O)NC2CCN(Cc3ccccc3)CC2)cc1=O`, the “% Inhibition” value is 5%.
The same measure for `COc1cc(OC)c(S(=O)(=O)NC(C)C)cc1S(=O)(=O)NC(C)C`: -4%.
The same measure for `Cc1cccc(C(=O)N[C@H]2CCN(c3ccccc3)C2=O)c1`: 13%.

The record behind these values is ChEMBL document CHEMBL4888484, “Replenishing the malaria drug discovery pipeline: Screening and hit evaluation of the MMV Hit Generation Library 1 (HGL1) against asexual blood stage Plasmodium falciparum ,using a nano luciferase reporter read-out” (2022).
